# Experimental data: article PMC7862700, “An all-to-all approach to the identification of sequence-specific readers for epigenetic DNA modifications on cytosine”
# Tests used:
# Test in all cases: DAPPL (digital affinity profiling via proximity ligation, sequencing); 10 mM Tris-HCl pH 7.5, 50 mM NaCl, 1 mM DTT, 4% glycerol, room temperature, 30 min; GST-TFs on glutathione beads, 16-mer random dsDNA library, 0.1% formaldehyde crosslink after washing; high values mean tight binding
# FLI1 = target: T1, FLI1 (Homo sapiens, UniProt Q01543 1-452); details: protein: recombinant; tags: N-terminal GST; dsDNA, one strand shown
# T1 sequence: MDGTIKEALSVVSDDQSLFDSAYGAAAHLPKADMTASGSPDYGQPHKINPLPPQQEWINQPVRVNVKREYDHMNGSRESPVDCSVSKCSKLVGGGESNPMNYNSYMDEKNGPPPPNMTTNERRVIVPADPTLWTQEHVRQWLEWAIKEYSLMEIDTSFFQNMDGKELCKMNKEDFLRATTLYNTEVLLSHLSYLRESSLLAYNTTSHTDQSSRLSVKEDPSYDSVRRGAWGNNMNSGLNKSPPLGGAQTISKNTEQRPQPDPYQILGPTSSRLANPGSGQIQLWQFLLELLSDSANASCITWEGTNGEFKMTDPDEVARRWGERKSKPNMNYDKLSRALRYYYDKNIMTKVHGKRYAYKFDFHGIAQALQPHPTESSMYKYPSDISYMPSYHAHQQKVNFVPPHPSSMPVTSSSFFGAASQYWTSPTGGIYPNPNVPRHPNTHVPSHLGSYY
# Summary of the method: (§1)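 Each value of binding signal is a hexamer's read frequency for a factor divided by the same hexamer's frequency in the tag-only sample. Barcoded, bead-captured GST fusions of human transcription factors made in yeast were pooled with that sample and incubated with 200 nmole of a random double-stranded 16-mer DNA library in Tris/NaCl/DTT/glycerol buffer at room temperature for 30 min. Washing, 0.1% formaldehyde crosslinking, proximity ligation, PCR and Illumina NextSeq500 sequencing followed.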
# ELK1 = target: T2, ELK1 (Homo sapiens, UniProt P19419 1-428); details: protein: recombinant; tags: N-terminal GST; dsDNA, one strand shown
# T2 sequence: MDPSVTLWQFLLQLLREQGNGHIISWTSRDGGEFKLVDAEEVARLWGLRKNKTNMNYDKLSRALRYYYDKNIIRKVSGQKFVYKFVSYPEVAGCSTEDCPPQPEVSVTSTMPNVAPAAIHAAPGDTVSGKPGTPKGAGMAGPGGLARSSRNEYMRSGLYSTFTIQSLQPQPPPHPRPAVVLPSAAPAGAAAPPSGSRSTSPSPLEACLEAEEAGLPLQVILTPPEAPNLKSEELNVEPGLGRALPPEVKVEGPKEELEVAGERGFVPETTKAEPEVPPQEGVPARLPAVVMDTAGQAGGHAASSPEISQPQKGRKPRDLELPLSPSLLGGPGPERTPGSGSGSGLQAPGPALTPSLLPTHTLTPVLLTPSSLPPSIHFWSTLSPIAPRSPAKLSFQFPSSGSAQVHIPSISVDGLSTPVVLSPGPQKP
# Summary of the method: as §1
# GABPA = target: T3, GABPA (Homo sapiens, UniProt Q06546 1-454); details: protein: recombinant; tags: N-terminal GST; dsDNA, one strand shown
# T3 sequence: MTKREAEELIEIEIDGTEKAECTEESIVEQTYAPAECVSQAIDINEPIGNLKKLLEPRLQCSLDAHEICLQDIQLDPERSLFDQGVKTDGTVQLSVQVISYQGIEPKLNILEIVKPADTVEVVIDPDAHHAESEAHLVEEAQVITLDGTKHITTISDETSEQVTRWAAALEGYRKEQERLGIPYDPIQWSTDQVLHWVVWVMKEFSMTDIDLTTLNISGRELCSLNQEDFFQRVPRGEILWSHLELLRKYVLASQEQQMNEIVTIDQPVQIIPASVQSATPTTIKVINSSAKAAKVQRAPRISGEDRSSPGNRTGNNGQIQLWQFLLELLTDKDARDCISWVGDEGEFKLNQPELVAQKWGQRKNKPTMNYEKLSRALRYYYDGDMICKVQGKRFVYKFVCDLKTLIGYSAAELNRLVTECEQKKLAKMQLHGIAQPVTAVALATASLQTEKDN
# Summary of the method: as §1
# ELF1 = ELF1 (Homo sapiens, UniProt P32519 1-619); details: protein: recombinant; tags: N-terminal GST; dsDNA, one strand shown
# Summary of the method: as §1
# EHF = target: T4, EHF (Homo sapiens, UniProt Q9NZC4 1-300); details: protein: recombinant; tags: N-terminal GST; dsDNA, one strand shown
# T4 sequence: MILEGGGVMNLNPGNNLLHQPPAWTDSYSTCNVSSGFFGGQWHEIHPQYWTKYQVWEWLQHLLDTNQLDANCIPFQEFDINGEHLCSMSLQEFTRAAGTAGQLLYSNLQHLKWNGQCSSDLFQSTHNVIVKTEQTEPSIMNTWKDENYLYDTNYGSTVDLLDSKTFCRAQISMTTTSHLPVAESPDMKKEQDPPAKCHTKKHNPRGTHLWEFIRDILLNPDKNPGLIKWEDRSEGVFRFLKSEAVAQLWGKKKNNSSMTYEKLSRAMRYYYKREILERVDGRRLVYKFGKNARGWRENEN
# Summary of the method: as §1
# SPI1 = SPI1 (Homo sapiens, UniProt P17947 1-270); details: protein: recombinant; tags: N-terminal GST; dsDNA, one strand shown
# Summary of the method: as §1
# SPIB = SPIB (Homo sapiens, UniProt Q01892 1-262); details: protein: recombinant; tags: N-terminal GST; dsDNA, one strand shown
# Summary of the method: as §1
# ELK3 = target: T5, ELK3 (Homo sapiens, UniProt P41970 1-407); details: protein: recombinant; tags: N-terminal GST; dsDNA, one strand shown
# T5 sequence: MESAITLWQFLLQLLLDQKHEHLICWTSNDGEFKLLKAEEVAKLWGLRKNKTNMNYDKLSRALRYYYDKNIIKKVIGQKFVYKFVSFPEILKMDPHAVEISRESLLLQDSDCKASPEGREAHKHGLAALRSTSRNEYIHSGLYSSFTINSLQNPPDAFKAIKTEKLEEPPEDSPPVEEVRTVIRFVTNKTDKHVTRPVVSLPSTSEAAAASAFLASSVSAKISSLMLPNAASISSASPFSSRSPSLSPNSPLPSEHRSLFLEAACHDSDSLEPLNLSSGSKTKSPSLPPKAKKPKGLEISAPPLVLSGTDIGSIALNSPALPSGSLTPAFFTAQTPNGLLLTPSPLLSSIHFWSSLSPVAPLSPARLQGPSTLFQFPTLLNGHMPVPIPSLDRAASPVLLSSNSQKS
# Summary of the method: as §1
# FEV = target: T6, FEV (Homo sapiens, UniProt Q99581 1-238); details: protein: recombinant; tags: N-terminal GST; dsDNA, one strand shown
# T6 sequence: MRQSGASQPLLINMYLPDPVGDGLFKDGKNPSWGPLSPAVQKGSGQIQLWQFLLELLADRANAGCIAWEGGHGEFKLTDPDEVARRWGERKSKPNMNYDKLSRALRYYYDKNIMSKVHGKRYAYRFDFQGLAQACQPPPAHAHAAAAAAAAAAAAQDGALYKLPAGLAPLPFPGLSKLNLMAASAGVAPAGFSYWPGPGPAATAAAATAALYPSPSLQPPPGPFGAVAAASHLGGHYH
# Summary of the method: as §1
# ETV5 = ETV5 (Homo sapiens, UniProt P41161 1-510); details: protein: recombinant; tags: N-terminal GST; dsDNA, one strand shown
# Summary of the method: as §1
# HSF1 = HSF1 (Homo sapiens, UniProt Q00613 1-529); details: protein: recombinant; tags: N-terminal GST; chain copies: 3; dsDNA, one strand shown
# Summary of the method: as §1
# SPIC = target: T7, SPIC (Homo sapiens, UniProt Q8N5J4 1-248); details: protein: recombinant; tags: N-terminal GST; dsDNA, one strand shown
# T7 sequence: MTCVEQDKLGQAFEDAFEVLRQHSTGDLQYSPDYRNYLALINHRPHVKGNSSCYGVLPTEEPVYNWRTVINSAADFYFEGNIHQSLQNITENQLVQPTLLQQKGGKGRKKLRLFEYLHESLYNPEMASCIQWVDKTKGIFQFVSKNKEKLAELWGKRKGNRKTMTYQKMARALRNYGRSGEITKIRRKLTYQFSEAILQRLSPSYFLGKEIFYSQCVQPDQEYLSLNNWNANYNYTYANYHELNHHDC
# Summary of the method: as §1
# ELF4 = ELF4 (Homo sapiens, UniProt Q99607 1-663); details: protein: recombinant; tags: N-terminal GST; dsDNA, one strand shown
# Summary of the method: as §1
# ELK4 = target: T8, ELK4 (Homo sapiens, UniProt P28324-2 1-405); details: protein: recombinant; tags: N-terminal GST; dsDNA, one strand shown
# T8 sequence: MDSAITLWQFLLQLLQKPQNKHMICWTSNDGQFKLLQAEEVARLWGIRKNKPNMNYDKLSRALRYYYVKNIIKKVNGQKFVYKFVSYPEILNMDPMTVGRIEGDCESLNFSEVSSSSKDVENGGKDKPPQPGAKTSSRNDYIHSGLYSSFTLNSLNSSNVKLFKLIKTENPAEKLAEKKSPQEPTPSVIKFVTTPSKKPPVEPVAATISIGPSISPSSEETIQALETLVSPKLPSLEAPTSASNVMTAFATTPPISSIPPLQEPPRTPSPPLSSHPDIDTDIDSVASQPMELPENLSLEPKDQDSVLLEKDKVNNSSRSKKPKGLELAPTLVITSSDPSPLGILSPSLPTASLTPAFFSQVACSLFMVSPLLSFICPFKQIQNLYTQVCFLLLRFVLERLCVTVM
# Summary of the method: as §1
# ETV2 = target: T9, ETV2 (Homo sapiens, UniProt O00321 1-342); details: protein: recombinant; tags: N-terminal GST; dsDNA, one strand shown
# T9 sequence: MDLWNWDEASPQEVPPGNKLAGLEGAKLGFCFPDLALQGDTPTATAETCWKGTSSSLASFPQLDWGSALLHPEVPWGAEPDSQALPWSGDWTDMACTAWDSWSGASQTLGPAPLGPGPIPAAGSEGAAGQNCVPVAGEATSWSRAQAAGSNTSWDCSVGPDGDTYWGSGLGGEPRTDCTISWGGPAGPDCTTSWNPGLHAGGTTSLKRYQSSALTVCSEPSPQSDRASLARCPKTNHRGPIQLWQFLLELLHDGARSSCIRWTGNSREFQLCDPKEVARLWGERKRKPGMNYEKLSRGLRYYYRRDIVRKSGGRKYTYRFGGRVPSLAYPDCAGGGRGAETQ
# Summary of the method: as §1
# ELF3 = target: T10, ELF3 (Homo sapiens, UniProt P78545 1-371); details: protein: recombinant; tags: N-terminal GST; dsDNA, one strand shown
# T10 sequence: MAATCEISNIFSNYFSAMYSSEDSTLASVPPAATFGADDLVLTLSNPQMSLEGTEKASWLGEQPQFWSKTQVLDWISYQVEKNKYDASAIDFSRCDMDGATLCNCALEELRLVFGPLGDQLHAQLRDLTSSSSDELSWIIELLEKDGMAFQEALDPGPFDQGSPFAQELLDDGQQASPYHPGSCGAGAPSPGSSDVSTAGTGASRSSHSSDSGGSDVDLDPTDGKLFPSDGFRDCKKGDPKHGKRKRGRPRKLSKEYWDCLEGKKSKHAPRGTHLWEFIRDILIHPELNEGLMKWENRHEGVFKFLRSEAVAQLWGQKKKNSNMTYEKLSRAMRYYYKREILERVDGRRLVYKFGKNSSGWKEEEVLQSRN
# Summary of the method: as §1
# CRX = CRX (Homo sapiens, UniProt O43186 1-299); details: protein: recombinant; tags: N-terminal GST; dsDNA, one strand shown
# Summary of the method: as §1
# ETV1 = ETV1 (Homo sapiens, UniProt P50549 1-477); details: protein: recombinant; tags: N-terminal GST; dsDNA, one strand shown
# Summary of the method: as §1
# HSF1, sequence (Q00613 whole entry): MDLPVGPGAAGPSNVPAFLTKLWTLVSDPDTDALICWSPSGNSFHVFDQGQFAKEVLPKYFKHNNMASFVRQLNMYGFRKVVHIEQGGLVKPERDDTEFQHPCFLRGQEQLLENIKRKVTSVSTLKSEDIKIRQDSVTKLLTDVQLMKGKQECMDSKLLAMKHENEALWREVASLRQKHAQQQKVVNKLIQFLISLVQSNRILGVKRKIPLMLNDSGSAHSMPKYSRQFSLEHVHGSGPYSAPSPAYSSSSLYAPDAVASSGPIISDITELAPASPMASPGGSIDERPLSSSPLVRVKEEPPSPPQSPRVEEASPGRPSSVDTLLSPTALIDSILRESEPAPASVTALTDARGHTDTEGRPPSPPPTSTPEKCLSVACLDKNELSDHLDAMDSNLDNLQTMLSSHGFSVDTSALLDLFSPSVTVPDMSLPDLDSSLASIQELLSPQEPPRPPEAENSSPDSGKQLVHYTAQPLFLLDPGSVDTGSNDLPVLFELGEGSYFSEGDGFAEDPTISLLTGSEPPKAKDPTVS
# ELF1, sequence (P32519 whole entry): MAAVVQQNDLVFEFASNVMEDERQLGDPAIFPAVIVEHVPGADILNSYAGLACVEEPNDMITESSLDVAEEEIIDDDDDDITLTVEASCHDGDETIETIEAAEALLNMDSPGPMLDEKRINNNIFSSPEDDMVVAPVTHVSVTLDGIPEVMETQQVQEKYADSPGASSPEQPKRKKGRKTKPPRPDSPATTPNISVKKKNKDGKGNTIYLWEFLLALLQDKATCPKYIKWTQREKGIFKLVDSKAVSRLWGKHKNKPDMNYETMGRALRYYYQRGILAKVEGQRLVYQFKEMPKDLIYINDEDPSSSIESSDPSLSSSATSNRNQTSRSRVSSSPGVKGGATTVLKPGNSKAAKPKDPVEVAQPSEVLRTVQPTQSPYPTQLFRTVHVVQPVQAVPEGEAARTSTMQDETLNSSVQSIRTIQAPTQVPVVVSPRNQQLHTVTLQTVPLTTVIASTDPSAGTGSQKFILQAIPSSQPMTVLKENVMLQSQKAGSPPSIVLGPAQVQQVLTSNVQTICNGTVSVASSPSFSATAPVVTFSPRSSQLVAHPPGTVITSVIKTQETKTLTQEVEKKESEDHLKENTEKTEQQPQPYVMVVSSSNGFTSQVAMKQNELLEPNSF
# ETV1, sequence (P50549 whole entry): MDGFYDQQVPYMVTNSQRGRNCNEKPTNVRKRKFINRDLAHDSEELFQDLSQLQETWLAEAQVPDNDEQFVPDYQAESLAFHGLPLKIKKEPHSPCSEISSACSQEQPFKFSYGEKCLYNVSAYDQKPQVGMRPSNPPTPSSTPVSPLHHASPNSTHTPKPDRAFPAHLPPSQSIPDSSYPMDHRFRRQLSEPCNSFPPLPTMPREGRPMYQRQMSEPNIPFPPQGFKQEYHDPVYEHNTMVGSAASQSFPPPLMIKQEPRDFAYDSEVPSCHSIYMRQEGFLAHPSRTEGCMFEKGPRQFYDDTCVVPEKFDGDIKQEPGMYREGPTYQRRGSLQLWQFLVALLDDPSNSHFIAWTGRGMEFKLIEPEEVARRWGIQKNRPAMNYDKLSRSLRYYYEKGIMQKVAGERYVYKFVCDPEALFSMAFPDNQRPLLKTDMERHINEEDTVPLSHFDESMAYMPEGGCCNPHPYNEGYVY
# ELF4, sequence (Q99607 whole entry): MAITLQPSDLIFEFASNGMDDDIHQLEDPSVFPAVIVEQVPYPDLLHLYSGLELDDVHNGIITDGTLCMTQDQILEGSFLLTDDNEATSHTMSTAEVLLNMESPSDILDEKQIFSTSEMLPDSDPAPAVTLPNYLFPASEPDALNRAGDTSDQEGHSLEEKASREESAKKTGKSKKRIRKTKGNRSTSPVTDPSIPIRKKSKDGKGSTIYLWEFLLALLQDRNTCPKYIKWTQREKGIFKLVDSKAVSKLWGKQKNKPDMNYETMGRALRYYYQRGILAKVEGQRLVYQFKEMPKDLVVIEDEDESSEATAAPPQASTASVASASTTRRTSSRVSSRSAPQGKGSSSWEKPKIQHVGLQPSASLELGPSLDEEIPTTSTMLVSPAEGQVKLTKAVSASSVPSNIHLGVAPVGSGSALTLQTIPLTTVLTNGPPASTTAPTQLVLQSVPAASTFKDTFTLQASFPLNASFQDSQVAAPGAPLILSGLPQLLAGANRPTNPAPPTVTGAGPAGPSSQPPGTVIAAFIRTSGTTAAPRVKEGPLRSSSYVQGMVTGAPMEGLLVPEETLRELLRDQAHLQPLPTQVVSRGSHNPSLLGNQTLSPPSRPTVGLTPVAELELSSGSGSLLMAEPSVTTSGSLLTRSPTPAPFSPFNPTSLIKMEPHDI
# ETV5, sequence (P41161 whole entry): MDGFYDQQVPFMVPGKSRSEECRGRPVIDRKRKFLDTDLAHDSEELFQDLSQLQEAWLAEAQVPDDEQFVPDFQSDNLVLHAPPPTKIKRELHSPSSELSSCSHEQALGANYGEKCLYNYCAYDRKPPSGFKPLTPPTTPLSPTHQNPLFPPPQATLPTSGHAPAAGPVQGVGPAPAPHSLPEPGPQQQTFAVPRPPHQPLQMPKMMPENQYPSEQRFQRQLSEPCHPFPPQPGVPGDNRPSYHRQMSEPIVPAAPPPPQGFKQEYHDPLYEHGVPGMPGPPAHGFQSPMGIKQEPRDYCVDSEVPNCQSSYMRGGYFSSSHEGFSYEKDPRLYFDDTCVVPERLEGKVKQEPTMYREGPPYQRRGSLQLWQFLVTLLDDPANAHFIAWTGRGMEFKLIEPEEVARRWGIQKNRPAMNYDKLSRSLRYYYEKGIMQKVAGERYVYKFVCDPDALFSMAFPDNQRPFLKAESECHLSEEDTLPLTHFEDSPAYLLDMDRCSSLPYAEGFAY
# CRX, sequence (O43186 whole entry): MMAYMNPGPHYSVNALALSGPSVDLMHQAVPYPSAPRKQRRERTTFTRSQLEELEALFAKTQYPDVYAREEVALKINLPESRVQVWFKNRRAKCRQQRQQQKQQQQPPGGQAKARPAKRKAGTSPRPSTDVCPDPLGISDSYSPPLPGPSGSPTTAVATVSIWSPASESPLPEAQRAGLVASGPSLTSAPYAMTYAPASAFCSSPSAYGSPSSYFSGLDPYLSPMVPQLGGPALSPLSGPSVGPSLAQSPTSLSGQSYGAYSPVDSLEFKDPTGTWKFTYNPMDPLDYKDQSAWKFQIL
# SPIB, sequence (Q01892 whole entry): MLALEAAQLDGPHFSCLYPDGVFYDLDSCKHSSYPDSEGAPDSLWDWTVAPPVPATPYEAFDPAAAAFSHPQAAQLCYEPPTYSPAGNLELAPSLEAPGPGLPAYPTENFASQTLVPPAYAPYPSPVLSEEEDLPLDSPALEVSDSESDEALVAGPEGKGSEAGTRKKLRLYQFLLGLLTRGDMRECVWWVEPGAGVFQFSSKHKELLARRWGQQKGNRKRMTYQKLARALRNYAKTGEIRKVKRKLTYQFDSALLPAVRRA
sequence,measurement,setting,value
CCCTGG,binding signal,FLI1,"1.1 fold enrichment (6-mer frequency, TF over GST control)"
same,binding signal,ELK1,"1.13 fold enrichment (6-mer frequency, TF over GST control)"
same,binding signal,GABPA,"1.21 fold enrichment (6-mer frequency, TF over GST control)"
same,binding signal,ELF1,"1.19 fold enrichment (6-mer frequency, TF over GST control)"
same,binding signal,EHF,"1.11 fold enrichment (6-mer frequency, TF over GST control)"
same,binding signal,SPI1,"1.06 fold enrichment (6-mer frequency, TF over GST control)"
same,binding signal,SPIB,"1.09 fold enrichment (6-mer frequency, TF over GST control)"
same,binding signal,ELK3,"1.03 fold enrichment (6-mer frequency, TF over GST control)"
same,binding signal,FEV,"1.08 fold enrichment (6-mer frequency, TF over GST control)"
same,binding signal,ETV5,"1.09 fold enrichment (6-mer frequency, TF over GST control)"
same,binding signal,HSF1,"1.11 fold enrichment (6-mer frequency, TF over GST control)"
same,binding signal,SPIC,"1.25 fold enrichment (6-mer frequency, TF over GST control)"
same,binding signal,ELF4,"1.14 fold enrichment (6-mer frequency, TF over GST control)"
same,binding signal,ELK4,"1.21 fold enrichment (6-mer frequency, TF over GST control)"
same,binding signal,ETV2,"1.04 fold enrichment (6-mer frequency, TF over GST control)"
same,binding signal,ELF3,"1 fold enrichment (6-mer frequency, TF over GST control)"
same,binding signal,CRX,"1.06 fold enrichment (6-mer frequency, TF over GST control)"
same,binding signal,ETV1,"1.18 fold enrichment (6-mer frequency, TF over GST control)"
